ALDH1A1 inh: qHTS Assay for Inhibitors of Aldehyde Dehydrogenase 1 (ALDH1A1); Purified ALDH1A1, NADH fluorescence, propionaldehyde substrate; Potency, µM (top dose mostly 75.3 µM), most hits filed as inhibitors; actives 7.3% (n = 220,000); AID 1030, 2008; active means well fitted inhibition curve with a large enough effect, not every such curve was filed as active; inconclusive means small, poorly fitted or top-dose-only effect, or another doubt; inactive means no such curve, though single readings can be large or run the other way
JMJD2E inh: qHTS Assay for Inhibitors of Human Jumonji Domain Containing 2E (JMJD2E) | Lysine-specific demethylase 4E (Homo sapiens), B2RXH2 | JMJD2E catalytic domain, FDH-coupled NADH fluorescence (FDH is formaldehyde dehydrogenase) | Potency, µM (series often up to 57.1 µM), most hits filed as inhibitors | actives 1.6% (n = 230,000) | AID 2147, 2009; active means well fitted inhibition curve with a large enough effect, not every such curve was filed as active; inconclusive means small, poorly fitted or top-dose-only effect, or another doubt; inactive means no such curve, though single readings can be large or run the other way; further: nearly all actives have a fitted effect of over 50% in size
HPGD block: qHTS Assay for Inhibitors of HPGD (15-Hydroxyprostaglandin Dehydrogenase); 15-hydroxyprostaglandin dehydrogenase [NAD(+)] (Homo sapiens), P15428; purified HPGD, NADH fluorescence kinetic, PGE2 substrate; Potency, µM, usual class: inhibitors; actives 4.3% (n = 150,000); AID 894, 2007; active means well fitted inhibition curve with a large enough effect, not every such curve was filed as active; inconclusive means small, poorly fitted or top-dose-only effect, or another doubt; inactive means no such curve, though single readings can be large or run the other way
Target sequence (P15428 whole entry, looked up): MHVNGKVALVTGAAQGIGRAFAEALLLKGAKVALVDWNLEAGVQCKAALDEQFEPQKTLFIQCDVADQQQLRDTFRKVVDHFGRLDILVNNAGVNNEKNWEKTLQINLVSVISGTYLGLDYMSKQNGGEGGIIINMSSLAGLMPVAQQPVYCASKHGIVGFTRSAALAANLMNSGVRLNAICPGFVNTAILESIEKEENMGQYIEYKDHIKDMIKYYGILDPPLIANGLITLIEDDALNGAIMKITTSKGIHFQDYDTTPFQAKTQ
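NADH formation kinetics: reaction with 30 uM PGE2 and 1 mM NAD+ (final), 20 nM enzyme, Tris-HCl pH 8 with Tween 20, after 15 min compound preincubation at room temperature. Fluorescence change, last versus first of five reads.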
HTT cytoprotect: qHTS Multiplex Assay to Identify Dual Action Probes in a Cell Model of Huntington: Cytoprotection (ATP) | PC12 HTT-Q103 induced, cytoprotection, ATP luminescence, 40 h | Potency, µM (series often up to 56.4 µM), most hits filed as activators | actives 0.14% (n = 230,000) | AID 1471, 2008; further: nearly all actives have a fitted effect of over 45% in size
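Quantitative HTS on tebufenozide-induced (100 nM) PC12 cells expressing HTTQ103 exon 1–GFP; compounds tested as a concentration series; survival measured via cellular ATP.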
CBFb RUNX1 block: qHTS Assay for Compounds Blocking the Interaction Between CBF-beta and RUNX1 for the Treatment of Acute Myeloid Leukemia; AlphaScreen CBFb-His/RUNX1-biotin binding, biochemical; Potency, µM (highest dose often 59.8 µM), usual class: inhibitors; 230,000 tested, under 10 active; AID 1477, 2009
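Room-temperature protein-protein interaction test with 30 nM each of His-tagged CBF-beta and biotinylated RUNX1, 15 min with compound, then 90 min with nickel plus streptavidin beads. Signal read in AlphaScreen mode.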
HttQ103 aggreg: qHTS Multiplex Assay to Identify Dual Action Probes in a Cell Model of Huntington: Aggregate Formation (GFP). PC12 HttQ103-GFP aggregates, Acumen cytometry, 40 h. Potency, µM (titrated, usually from 46.1 µM), usual class: inhibitors. actives 1.1% (n = 220,000); further: nearly all actives have a fitted effect of over 60% in size
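Ecdysone-promoter PC12 model expressing HTT exon 1 Q103 fused to GFP, induced by tebufenozide at 100 nM final. Compounds titrated; aggregates sized 1–25 µm scored on a 488 nm laser cytometer.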
Each line names hits and unclear results; the compound was inactive in the other large screens. Rows were chosen to be rich in hits. Some 9.8% of all compounds tested hit in one or more screens of this group. Unless noted, the call rests on the fitted dose curve; in most records, active means well fitted curve in the direction sought with a large enough effect; inconclusive means small, poorly fitted or top-dose-only effect, or another doubt; inactive means no such curve, though single readings can be large; an effect the other way counts as inactive or inconclusive.

CC1Oc2ccccc2N(CC(=O)NCc2ccc3c(c2)OCO3)C1=O (stereo unspecified)	JMJD2E inh inconclusive (no result: HPGD block)
COC(=O)C1CCN(S(=O)(=O)Cc2ccccc2)CC1	ALDH1A1 inh inconclusive, HPGD block 22.4µM
NC(=S)Nc1cccc2cc3ccccc3cc12	ALDH1A1 inh inconclusive, JMJD2E inh inconclusive
O=C(/C=C/Nc1ccc(F)cc1F)c1cccs1	ALDH1A1 inh 2.4µM, HPGD block inconclusive
CC(C)(C)c1cc(C(c2cccnc2)N2CCN(CCO)CC2)cc(C(C)(C)C)c1O (stereo unspecified)	ALDH1A1 inh inconclusive, HPGD block 14µM, HttQ103 aggreg inconclusive
O=C(c1ccc(S(=O)(=O)c2ccccc2)cc1)N1CCc2ccccc2C1	HPGD block 18µM
COc1ncnc2c1NC1=C(S2)C(=NCCC(=O)O)CC(C)(C)C1	ALDH1A1 inh 5µM (no result: HPGD block)
N#Cc1ccccc1OCC(=O)OCC(=O)N1CCN(C(=O)c2ccco2)CC1	ALDH1A1 inh inconclusive, HTT cytoprotect inconclusive (no result: HPGD block)
O=C(/C=C/c1ccc(O)cc1)c1ccccc1O	ALDH1A1 inh 20µM, JMJD2E inh inconclusive, HPGD block inconclusive (no result: HttQ103 aggreg)
COc1ccc(CC(=O)NNc2ncnc3c2cnn3Cc2ccccc2)cc1OC	ALDH1A1 inh 10µM (no result: HPGD block)
O=C(OCC1COc2ccccc2O1)c1c(F)cccc1F (stereo unspecified)	none (no result: HPGD block)
NC(=O)N[C@H]1NC(=O)NC1=O	CBFb RUNX1 block inconclusive
COc1ccc(N=C2CCS(=O)(=O)c3sccc32)cc1	ALDH1A1 inh 10µM (no result: HPGD block)
CC(C)(C)c1ccc(C(=O)NCC(=O)OCC(=O)Nc2ccccc2[N+](=O)[O-])cc1	ALDH1A1 inh 6.3µM (no result: HTT cytoprotect)
CCOC(=O)C/C(N)=N/NC(=O)c1ccc(Cl)cc1Cl	none (no result: HPGD block)
CCOC(=O)CSc1nnc(-c2ccco2)n1-c1ccccc1	ALDH1A1 inh 1.6µM, HPGD block 32µM
O=C(Nc1cccc2ncccc12)C(c1ccccc1)c1ccccc1	ALDH1A1 inh inconclusive, JMJD2E inh inconclusive (no result: HPGD block)
O=C(O)/C=C/c1coc2ccccc2c1=O	none
S=c1[nH]c(-c2ccccc2)cs1	ALDH1A1 inh 3.55µM (no result: HPGD block)
S=C(Nc1ccc2cn[nH]c2c1)Nc1ccccc1Cl	ALDH1A1 inh 14.1µM (no result: HTT cytoprotect)
CN1CCC2(CCN3CCc4c(oc5ccccc45)C3C2)N(C)C1=O (stereo unspecified)	none (no result: HTT cytoprotect, HttQ103 aggreg)
O=C(CCC(=O)N(CC(=O)NC1CCCCC1)CC1CCCO1)Nc1nccs1 (stereo unspecified)	none (no result: HPGD block)
O=c1nc(/C=C/c2ccc(O)c(O)c2)oc2ccccc12	JMJD2E inh 13µM (no result: ALDH1A1 inh, HPGD block)
Nc1c(C(=O)Nc2nccs2)sc2nc(-c3cccs3)cc(C(F)(F)F)c12	ALDH1A1 inh inconclusive, JMJD2E inh inconclusive, HPGD block inconclusive, HttQ103 aggreg inconclusive
COc1cccc(OC)c1C(=O)NC(=S)Nc1ccc2oc(=O)ccc2c1	ALDH1A1 inh inconclusive
CCC(C)NC(=O)c1ccc2c(SCC(=O)O)c3c(nc2c1)CCCC3 (stereo unspecified)	ALDH1A1 inh inconclusive, JMJD2E inh inconclusive, HPGD block 22.4µM (no result: HTT cytoprotect)
COc1ccc(Nc2cc(C)nc3nc(C)nn23)cc1Cl	none
CCCCOC(=O)NS(=O)(=O)c1sc(CC(C)C)cc1-c1ccc(Cn2c(CC)nc3c(C)cc(C)nc32)cc1	none (no result: HttQ103 aggreg)
CC12CCC(=O)N1C(C(=O)OCC(=O)Nc1sccc1C#N)CS2 (stereo unspecified)	none
CCOC(=O)C1(Cc2ccccc2)CCCN(C2CCCC2)C1 (stereo unspecified)	JMJD2E inh inconclusive (no result: HPGD block)

High-throughput results: PubChem, National Center for Advancing Translational Sciences (NCATS)
